These results are taken from PubChem BioAssay (NCI).

This is part of a sample that, as a whole, favours compounds with a hit. Of some 79,000 tested, about 15% had one in any assay. Unmarked numbers belong to inactive results. The source made the active and inactive calls. No stated cut-off is given here; in the data, active means growth inhibition above about 70%; inactive means the rest.

One experiment in a line: NCI Yeast Anticancer Drug Screen. Data for the mec2-1 strain (AID 157). The note with it: S. cerevisiae mec2-1 strain, at 50.0 µM (retest, dose inferred, filed as 5.0), stronger effect = higher value. Put shortly: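 mec2-1 yeast strain, carrying an alteration in DNA damage repair or cell cycle control, was exposed to compounds; growth inhibition was measured relative to vehicle-treated controls.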
With `CCc1ccc(/C(C)=N/NC(N)=S)cc1`, the growth inhibition was 95% (active).

`CC(C)/C=C1\CCOC1=O`: the growth inhibition was 1%.

In the case of `COc1c(C(=O)/C(=N/Nc2ccccc2)C(C)=O)c(O)c(OC)c2occc12`, the growth inhibition was 87% (active).

Regarding `COc1ccc(CC/C(=N/O)c2ccccc2)cc1`, the growth inhibition is 97% (active).

Consider `CCOC(=O)C1(C#N)C(c2ccccc2)C1(C#N)C#N` (stereo not given), for which the growth inhibition is 96% (active).

In the case of `COc1ccc(OC)c(/C=C/NC=O)c1`, the growth inhibition was -7%.

Consider `CC(=O)Oc1ccc(-c2ccc(Br)cc2)cc1`, for which the growth inhibition was 91% (active).

For the compound `COC(=O)/C(C#N)=C/c1cc(OC)c(O)cc1Br`, the growth inhibition is 44%.

Turning to `CCC(C1SC(=S)NC1=O)C1SC(=S)NC1=O` (stereo not given), the growth inhibition is 29%.

Take `CCC(C)c1ccc(O)c(C(C)c2ccccc2)c1` (stereo not given): the growth inhibition was 68%.

As for `C/C(=N\NC(=S)N1CCN(c2ccccc2)CC1)c1nccs1`, the growth inhibition was 98% (active).

In the case of `COc1ccc2c(C(=O)c3ccccc3)c3[n+](cc2c1OC)CCc1cc2c(cc1-3)OCO2`, the growth inhibition is 22%.

On to `Cc1cccc(C[N+](C)(C)CCCO)c1C`, for which the growth inhibition is 0%.

For `c1ccc(N=C2SC3=NCCN3C2=Nc2ccccc2)cc1`, the growth inhibition is 86% (active).

In the case of `Cc1ccc(SCc2ccccc2Cl)nn1`, the growth inhibition is 11%.

Consider `CCCc1cc(=O)oc2c3c(c4c(c12)OC(C)(C)CC4)O[C@H](C)[C@H](C)C3=O`, for which the growth inhibition is 99% (active).

Take `CC1(C)COC(c2cccc(C(O)c3ccc(Cl)cc3)c2)=N1` (stereo not given): the growth inhibition was 99% (active).

For the compound `CCOC(=O)c1cc(NC(=O)c2cc(NC(=O)c3cc(NC(=O)c4c(-c5ccccc5)noc4C)cn3C)cn2C)cn1C`, the growth inhibition was 54%.

Turning to `O=C(N/N=C/c1ccccc1O)c1ccccc1-n1cccc1`, the growth inhibition is 53%.

In the case of `O=C1CN(CCN2CCOCC2)CC(=O)N2Cc3ccccc3CN12`, the growth inhibition was 55%.

With `CCC[CH2][Sn]([CH2]CCC)([NH]c1ncnc2[nH]cnc12)[NH]c1ncnc2[nH]cnc12`, the growth inhibition was 98% (active).

As to `Oc1ccc(Br)cc1C=Nc1c(NC2CCCCC2)oc2ccc(Br)cc12`, the growth inhibition was -2%.

As to `Cc1cc2c(C(C)C)c(O)c(O)c3coc(/c1=c1/c(C)cc4c(C(C)C)c(=O)c(=O)c5coc1c45)c32`, the growth inhibition is 99% (active).

Regarding `O=C1c2ccccc2C(=O)N1/N=C\c1ccccc1[N+](=O)[O-]`, the growth inhibition was 41%.

Turning to `O[C@H](CNCCS)[C@@H](O)CNCCS`, the growth inhibition was 28%.

For `C[C@]12CC[C@H](O)CC1=CC[C@@H]1C2CC[C@]2(C)C(=O)N(N)C(=O)CC12` (stereo not given in full), the growth inhibition is 91% (active).

For the compound `O=C(C(/C=N/C(=S)NCc1ccccc1)=C(/O)c1ccccc1)c1ccccc1`, the growth inhibition was 69%.

With `C=CC1(c2ccc(-c3ccccc3)cc2)OCCO1`, the growth inhibition was 6%.

With `C=C1CC(COc2ccc3c(C)cc(=O)oc3c2)(c2ccccc2)OC1=O` (stereo not given), the growth inhibition was 17%.

In the case of `CN(C)CCCNc1c2ccccc2nc2ccc([N+](=O)[O-])cc12`, the growth inhibition is 70% (active).

As for `CN1CCC(OC(=O)c2ccc3ncccc3c2)CC1`, the growth inhibition is 4%.

Regarding `COc1ccc(/C=C2/C(=O)N(C(=O)c3ccccc3O)N=C2C)cc1OC`, the growth inhibition is 59%.

As to `CC1([N+](=O)[O-])C(=O)C2(N3CCOCC3)CCCC2C1c1ccccc1` (stereo not given), the growth inhibition is 99% (active).

With `COc1ccc(C2=C(Cl)C(=O)N(c3ccc(C)cc3)C(=O)C2(Cl)Cl)cc1`, the growth inhibition was 36%.

Consider `COc1ccnc(-c2cc(OC)cc(/C(N)=N/O)n2)c1`, for which the growth inhibition is 83% (active).

Consider `Nc1ccccc1CCc1ccccc1`, for which the growth inhibition is 74% (active).

For the compound `COC(=O)c1ccc(OCCC(=O)CCl)cc1`, the growth inhibition is 52%.

Take `CCCCCCCCCCCCS(=O)(=O)CC(Br)C(=O)c1ccco1` (stereo not given): the growth inhibition is 97% (active).

`FC(F)(F)C(F)(F)C1(F)C(F)(F)C(F)(F)C(F)(F)C(F)(F)C1(F)F`: the growth inhibition is 1%.

For `O=C(O)C(O)C(O)C(O)C(O)CO.[Ag]` (stereo not given), the growth inhibition was 99% (active).

Staying with this experiment, now noted: S. cerevisiae mec2-1 strain, at 50.0 µM, stronger effect = higher value.
For the compound `CCc1ccc(/C(C)=N/NC(N)=S)cc1`, the growth inhibition is 19.9%.

Regarding `CC(C)/C=C1\CCOC1=O`, the growth inhibition is 14.8%.

Regarding `COc1c(C(=O)/C(=N/Nc2ccccc2)C(C)=O)c(O)c(OC)c2occc12`, the growth inhibition is 52.5%.

For the compound `COc1ccc(CC/C(=N/O)c2ccccc2)cc1`, the growth inhibition was 96.9% (active).

Take `CCOC(=O)C1(C#N)C(c2ccccc2)C1(C#N)C#N` (stereo not given): the growth inhibition is 99.3% (active).

`COc1ccc(OC)c(/C=C/NC=O)c1`: the growth inhibition is 13.2%.

`CC(=O)Oc1ccc(-c2ccc(Br)cc2)cc1`: the growth inhibition was 97.9% (active).

For the compound `COC(=O)/C(C#N)=C/c1cc(OC)c(O)cc1Br`, the growth inhibition is 40%.

On to `CCC(C1SC(=S)NC1=O)C1SC(=S)NC1=O` (stereo not given), for which the growth inhibition was 99.6% (active).

With `CCC(C)c1ccc(O)c(C(C)c2ccccc2)c1` (stereo not given), the growth inhibition is 92.2% (active).

Regarding `C/C(=N\NC(=S)N1CCN(c2ccccc2)CC1)c1nccs1`, the growth inhibition was 91.8% (active).

`COc1ccc2c(C(=O)c3ccccc3)c3[n+](cc2c1OC)CCc1cc2c(cc1-3)OCO2`: the growth inhibition was 53.6%.

Consider `Cc1cccc(C[N+](C)(C)CCCO)c1C`, for which the growth inhibition was -24.6%.

On to `c1ccc(N=C2SC3=NCCN3C2=Nc2ccccc2)cc1`, for which the growth inhibition was 74.5% (active).

In the case of `Cc1ccc(SCc2ccccc2Cl)nn1`, the growth inhibition was -2.15%.

With `CCCc1cc(=O)oc2c3c(c4c(c12)OC(C)(C)CC4)O[C@H](C)[C@H](C)C3=O`, the growth inhibition was 91.6% (active).

As for `CC1(C)COC(c2cccc(C(O)c3ccc(Cl)cc3)c2)=N1` (stereo not given), the growth inhibition was 68%.

`CCOC(=O)c1cc(NC(=O)c2cc(NC(=O)c3cc(NC(=O)c4c(-c5ccccc5)noc4C)cn3C)cn2C)cn1C`: the growth inhibition is 56.8%.

Take `O=C(N/N=C/c1ccccc1O)c1ccccc1-n1cccc1`: the growth inhibition is 36.6%.

With `O=C1CN(CCN2CCOCC2)CC(=O)N2Cc3ccccc3CN12`, the growth inhibition was 24.1%.

Take `CCC[CH2][Sn]([CH2]CCC)([NH]c1ncnc2[nH]cnc12)[NH]c1ncnc2[nH]cnc12`: the growth inhibition was 91.7% (active).

Regarding `Oc1ccc(Br)cc1C=Nc1c(NC2CCCCC2)oc2ccc(Br)cc12`, the growth inhibition is 39.4%.

For the compound `Cc1cc2c(C(C)C)c(O)c(O)c3coc(/c1=c1/c(C)cc4c(C(C)C)c(=O)c(=O)c5coc1c45)c32`, the growth inhibition was 99.2% (active).

`O=C1c2ccccc2C(=O)N1/N=C\c1ccccc1[N+](=O)[O-]`: the growth inhibition is 4.9%.

As to `O[C@H](CNCCS)[C@@H](O)CNCCS`, the growth inhibition is 54%.

As to `C[C@]12CC[C@H](O)CC1=CC[C@@H]1C2CC[C@]2(C)C(=O)N(N)C(=O)CC12` (stereo not given in full), the growth inhibition is 88.3% (active).

For `O=C(C(/C=N/C(=S)NCc1ccccc1)=C(/O)c1ccccc1)c1ccccc1`, the growth inhibition was 98% (active).

Take `C=CC1(c2ccc(-c3ccccc3)cc2)OCCO1`: the growth inhibition is 41.5%.

In the case of `C=C1CC(COc2ccc3c(C)cc(=O)oc3c2)(c2ccccc2)OC1=O` (stereo not given), the growth inhibition was 27%.

Turning to `CN(C)CCCNc1c2ccccc2nc2ccc([N+](=O)[O-])cc12`, the growth inhibition is 25.6%.

Consider `CN1CCC(OC(=O)c2ccc3ncccc3c2)CC1`, for which the growth inhibition was 26.6%.

Turning to `COc1ccc(/C=C2/C(=O)N(C(=O)c3ccccc3O)N=C2C)cc1OC`, the growth inhibition is 52.9%.

With `CC1([N+](=O)[O-])C(=O)C2(N3CCOCC3)CCCC2C1c1ccccc1` (stereo not given), the growth inhibition was -0.3%.

On to `COc1ccc(C2=C(Cl)C(=O)N(c3ccc(C)cc3)C(=O)C2(Cl)Cl)cc1`, for which the growth inhibition was 96.8% (active).

Consider `COc1ccnc(-c2cc(OC)cc(/C(N)=N/O)n2)c1`, for which the growth inhibition was 93.1% (active).

Take `Nc1ccccc1CCc1ccccc1`: the growth inhibition was 84.5% (active).

Regarding `COC(=O)c1ccc(OCCC(=O)CCl)cc1`, the growth inhibition is 99.8% (active).

Turning to `CCCCCCCCCCCCS(=O)(=O)CC(Br)C(=O)c1ccco1` (stereo not given), the growth inhibition was 96.9% (active).

Take `FC(F)(F)C(F)(F)C1(F)C(F)(F)C(F)(F)C(F)(F)C(F)(F)C1(F)F`: the growth inhibition was 99.5% (active).

For `O=C(O)C(O)C(O)C(O)C(O)CO.[Ag]` (stereo not given), the growth inhibition is 99.3% (active).
